BAZ2B block = inhibitors of human BAZ2B bromodomain; AlphaScreen BAZ2B-H3K14Ac peptide displacement; hit rate 4.4% among 360,000; AID 504333; Potency, µM (series often up to 114 µM), for inactives: at the highest dose activity change, negative = inhibition, usual class: inhibitors; also: % is scaled to controls: 0 for no effect and ±100 for the full control effect; nearly all actives have a fitted effect of over 60% in size
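Multi-concentration screen (max 110 uM) measuring displacement of acetylated histone H3 peptide from BAZ2B by AlphaScreen, using 50 nM protein, 50 nM peptide and 10 ug/mL streptavidin donor plus Ni-chelate acceptor beads.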
HP1b chromo inh = HP1-beta chromodomain-methylated histone interaction inhibition; AlphaScreen HP1-beta / biotin-H3K9me3 peptide binding; hit rate 0.56% among 390,000; P83916; AID 540317; Potency, µM (doses to about 114 µM), for the others: top-dose activity change, negative = inhibition, actives largely listed as inhibitors; also: nearly all actives have a fitted effect of over 70% in size
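HP1-beta protein (50 nM final) preincubated 30 min at room temperature with biotinylated H3(1-18)K9me3 peptide (50 nM) in PBS pH 7.4, 0.01% Tween-20, then compound added for 30 min. AlphaScreen streptavidin donor/nickel chelate acceptor beads (10 ug/mL final), 30 min dark, luminescence read.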
G9a block = blocks human histone lysine methyltransferase G9a; G9a H3K9 monomethylation, AlphaScreen, 2 h; Potency, µM (top dose mostly 102 µM), for the others: at the top dose activity, negative = inhibition, hits mostly inhibitors; hit rate 8.8% among 350,000; also: % is scaled to controls: 0 for no effect and ±100 for the full control effect; nearly all actives have a fitted effect of over 75% in size
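Signal arises when biotinylated H3K9 peptide, once monomethylated, bridges streptavidin donor and antibody-captured acceptor beads. Enzyme at 20 nM was preincubated 15 min with test compounds; peptide 500 nM and SAM 20 uM then reacted for 2 h.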
L3MBTL1 inh = L3MBTL1 (human) inhibition. hit rate 0.66% among 230,000. AlphaScreen L3MBTL1–H3K9me1 peptide binding. AID 485360. Potency, µM (titrated, usually from 57.1 µM), without a hit: top-dose activity, negative = inhibition, usual class: inhibitors. Q9Y468; also: % is scaled to controls: 0 for no effect and ±100 for the full control effect; nearly all actives have a fitted effect of over 60% in size
Target sequence (Q9Y468 whole entry, looked up): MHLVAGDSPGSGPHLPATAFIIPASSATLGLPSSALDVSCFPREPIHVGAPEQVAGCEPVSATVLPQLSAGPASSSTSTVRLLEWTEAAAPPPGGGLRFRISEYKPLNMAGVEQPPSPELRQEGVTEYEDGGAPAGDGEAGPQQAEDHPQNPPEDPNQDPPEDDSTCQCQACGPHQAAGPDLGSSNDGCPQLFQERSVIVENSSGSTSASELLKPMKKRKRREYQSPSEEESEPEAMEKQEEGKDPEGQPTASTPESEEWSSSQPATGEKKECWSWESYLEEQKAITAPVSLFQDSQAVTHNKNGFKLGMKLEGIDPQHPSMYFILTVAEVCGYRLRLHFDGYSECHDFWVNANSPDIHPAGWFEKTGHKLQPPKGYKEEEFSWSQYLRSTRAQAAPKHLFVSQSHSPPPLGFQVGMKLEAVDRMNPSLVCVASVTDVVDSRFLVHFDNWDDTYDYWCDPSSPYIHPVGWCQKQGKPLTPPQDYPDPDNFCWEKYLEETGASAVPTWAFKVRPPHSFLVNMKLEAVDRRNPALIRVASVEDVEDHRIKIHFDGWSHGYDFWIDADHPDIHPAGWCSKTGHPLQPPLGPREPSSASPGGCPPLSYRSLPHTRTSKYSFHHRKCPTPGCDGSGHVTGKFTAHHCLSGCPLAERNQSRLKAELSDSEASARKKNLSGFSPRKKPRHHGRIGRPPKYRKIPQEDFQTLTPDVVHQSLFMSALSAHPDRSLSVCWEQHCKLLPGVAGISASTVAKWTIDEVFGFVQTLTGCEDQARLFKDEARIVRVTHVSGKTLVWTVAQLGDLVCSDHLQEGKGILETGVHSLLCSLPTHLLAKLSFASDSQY
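Displacement of a biotinylated histone H3(1-15) peptide monomethylated at Lys9 (75 nM) from L3MBTL1 (50 nM) was measured by AlphaScreen after a 30 min room-temperature compound incubation; cefsulodin titration served as intraplate control.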
JMJD2A Tudor inh = blocks the human JMJD2A Tudor domain; O75164; AlphaScreen JMJD2A-Tudor / H3K4me3 peptide binding; Potency, µM (top dose mostly 114 µM), for the others: at the highest dose activity change, negative = inhibition, actives largely listed as inhibitors; hit rate 4.4% among 390,000; also: % is scaled to controls: 0 for no effect and ±100 for the full control effect; nearly all actives have a fitted effect of over 50% in size
The depositor's hits bear a star; u = inconclusive; x = no result shown; [ ] = dose if it differs, or a comment. Only some compounds are listed: those with a hit (about 11% of all), similar ones and a draw of the others. Calls follow the shape of the dose curve; as a rule, active = well fitted inhibition curve with a large enough effect; inconclusive = small, poorly fitted or top-dose-only effect; inactive = no such curve, though single readings can be large or run the other way. Potency is read from the fitted curve at half-maximal effect.

SMILES | BAZ2B block | HP1b chromo inh | G9a block | L3MBTL1 inh | JMJD2A Tudor inh
CCN1CCN(CCOc2ccc(Br)cc2C)CC1 | 22µM* | u | 7.9µM* | -7% | 18µM*
CN1CCN(S(=O)(=O)c2ccc(Nc3ccc(F)cc3)c([N+](=O)[O-])c2)CC1 | u | -26% | 56µM* | -3% | u
NC(=O)c1cc([N+](=O)[O-])ccc1Nc1ccccc1 | 4% | 18% | 10%[2.33 µM] | 1% | -24%
Cc1cc(NC(=O)C2CCN(S(=O)(=O)c3cccc4nsnc34)CC2)ccc1Br | x | 27% | -9%[59 µM] | x | -9%
CCc1cccc(C)c1NC(=S)NCc1ccc2[nH]c(C)cc2c1 | 40µM* | 5% | u | -13% | u
CSc1ccccc1C(=O)NC1CCCN(c2ccc(C(F)(F)F)cn2)C1 (centres undefined) | -13%[57.1 µM] | 67% | 8.9µM* | x | -6%
CN1CCN(c2ccc(S(=O)(=O)N3CCCCC3)cc2NC(=O)/C=C/c2ccc(OC(F)F)cc2)CC1 | -38% | -25% | 45µM* | -12% | -34%
COc1cccc(/C=N/Nc2nc(Nc3ccccc3)nc(-n3nc(C)cc3C)n2)c1O | -29% | 10% | 16% | x | u
Cc1ccccc1NC(=O)c1ccc(Nc2c([N+](=O)[O-])cc([N+](=O)[O-])c3ccccc23)cc1 | u | u | 7.9µM* | -14% | u
COc1ccc(C2=NOC(Cn3nc(-c4ccccc4C)cc3C(=O)O)C2)cc1 (centres undefined) | 4% | 28% | 3%[0.501 µM] | 1% | -16%
COc1ccc(C(=O)NCCc2c[nH]c3ccccc23)cc1S(=O)(=O)N1CCCCC1C (centres undefined) | -39% | -11% | 2.8µM* | -1% | u
Fc1cccc(Cl)c1Cn1nnc2c(NCc3ccncc3)ncnc21 | -3% | 42% | x | 6% | -4%
CS(=O)c1ccccc1-c1nc(-c2cccc(Cl)c2)no1 (centres undefined) | 3% | -2% | -3% | 19% | 35µM*
N#CN1CCC(NC(=O)c2cccc(F)c2)CC1 | x | x | x | x | -12%
CN(C)CCNC(=O)Cc1ccc(NC(=O)N2CCCCc3ccccc32)cc1 | -3% | 22% | -4%[59 µM] | x | -1%
Cc1ccc(N2CCN(/N=C/C(Cl)=C/c3ccccc3)CC2)cc1 | -11% | 23% | 1% | -4% | -23%
S=c1[nH]nc(-c2cccnc2)n1-c1ccc2c(c1)OCCO2 | -11% | 19% | 32µM* | 7% | 25µM*
O=S(=O)(c1cccc(-c2csc(-c3cccnc3)n2)c1)N1CCOCC1 | -22% | 7% | 71µM* | x | -18%
COc1cc(/C=C(\C#N)C(=O)Nc2ccc(C)cc2)ccc1OCc1cc(=O)n2nc(C)sc2n1 | -1% | 28% | 5%[59 µM] | x | -14%
O=C(NCc1ccccc1Cl)C1CCN(S(=O)(=O)Cc2ccccc2)CC1 | -5% | 39% | u | x | -8%
CC(=NNC(=O)c1cccc(S(=O)(=O)N2CCOCC2)c1)c1ccccc1 | x | 39% | x | -2% | 1%
CCCCCNc1nc(NCCCO)c(C#N)c2c1CN(C)CC2 | -9% | 15% | 20%[12.7 µM] | x | -33%
CSc1ccc(C2c3[nH]c4ccccc4c3CCN2C(=O)CCC2CCCC2)cc1 (centres undefined) | u | -6%[57 µM] | -30%[59 µM] | x | u
COc1ccc(C(OCC(O)CNCCc2ccc(S(N)(=O)=O)cc2)c2ccc(OC)cc2)cc1 (centres undefined) | -27% | 10% | -7% | x | -30%
COc1ccc(-c2nc(SCC(=O)Nc3ccc4c(c3)OCCO4)c(-c3ccc(C)cc3)[nH]2)cc1OC | -23% | 2% | -11%[59 µM] | x | u
SMILES | BAZ2B block | HP1b chromo inh | G9a block | L3MBTL1 inh | JMJD2A Tudor inh
COc1cc(/C=N/n2c(-c3ccccc3)n[nH]c2=S)cc(OC)c1O | -12% | -13% | 0.71µM* | -7% | 3.2µM*
O=C(CSc1nc(NS(=O)(=O)c2ccccc2)cc(=O)[nH]1)Nc1ccccc1Cl | u | 20% | -17% | x | 0%
CC(=O)N(c1ccc2oc(=O)sc2c1)S(=O)(=O)c1ccccc1 | u | 5% | 25µM* | 0% | -2%[11.4 µM]
COc1ccc(Cl)cc1NC(=O)[C@H]1O[C@@H]2OC(C)(C)O[C@@H]2[C@H]2OC(C)(C)O[C@H]21 | -15% | 62% | 4%[59 µM] | x | -13%
CCOC(=O)C1=C(CSc2nc(C)cc(C)c2C#N)OC(N)=C(C#N)C1c1ccccc1 (centres undefined) | -7% | 25% | x | -2% | u
Cc1ccc(S(=O)(=O)c2nc(-c3ccc(F)cc3)oc2SCC(=O)NC2CCCCC2)cc1 | 30% | 52% | -9%[59 µM] | x | 1%
O=C(O)C(Cc1ccccc1)N1C(=O)/C(=C/c2cccnc2)SC1=S (centres undefined) | -32% | -21% | x | 8% | 16µM*
COc1ccc(CCNc2nc(-c3sc(C)nc3C)cs2)cc1OC | 32µM* | u | 10µM* | x | 3.2µM*
CN1CCN(S(=O)(=O)c2ccc([N+](=O)[O-])cc2)CC1 | -1% | 47% | 2%[59 µM] | 3% | -12%
COC(=O)c1ccc(NC(=O)c2c(C(=O)Nc3ccccc3)sc3nc(C)cc(=O)n23)cc1 | -14% | 47% | -51% | x | -9%
COc1ccccc1CNC(=O)c1ccc(N2CCOCC2)c([N+](=O)[O-])c1 | 79µM* | -6% | -9%[59 µM] | x | u
CC(/C=N/NC(=O)c1cc(C2CC2)[nH]n1)=C\c1ccccc1 | -11% | 27% | 27% | x | -19%
c1csc(-c2nnc(N3CCOCC3)c3ccccc23)c1 | -27% | 1% | 40µM* | 1% | -2%[11.4 µM]
COc1ccc(C(=O)Nc2nc3ccccc3s2)c(OC)c1 | -17% | 15% | -17% | x | 20µM*
CCN(CCCNC(=O)CNC(=O)Cn1cnc2ccccc2c1=O)c1ccccc1 | -7% | 12% | 2.2µM* | x | -17%
Cc1ccc(S(=O)(=O)CS(=O)(=O)c2ccc(C)cc2)cc1 | x | 52% | x | x | -3%
O=C(CN1CCN(c2ccc([N+](=O)[O-])cc2)CC1)c1ccccc1 | -26% | -4% | 7.1µM* | x | u
CSCC[C@H](NS(=O)(=O)c1ccc(C(C)=O)cc1)c1nnc2ccccn12 | 56µM* | 46% | 45µM* | x | 0%
Cc1ccc(SCC(c2ccccc2)N2CCN(C)CCC2=O)cc1 (centres undefined) | x | 7% | x | x | -23%
COc1cc(C2SCC(=O)N2CCN2CCCCC2)ccc1O (centres undefined) | -14% | 31% | 50µM* | -1% | -1%
C=CCOc1ccc(/C=C2/C(=O)ON=C2C)cc1OC | -35% | 27% | 50µM* | x | -13%
CN(C)c1ccc(NC(=O)CSc2nc(N)c(C(=O)Nc3ccc(N(C)C)cc3)s2)cc1 | 20µM* | u | u | u | u
CCc1ccc2nc3c(c(C(=O)O)c2c1)CCC3 | u | 0% | 50µM* | u | -33%

Compound activity (PubChem BioAssay)
